Screening data from PubChem BioAssay.
In the library only some 12% were active in any assay of this set; here they are far more common.
BAZ2B block: blocks human BAZ2B. AlphaScreen BAZ2B-H3K14Ac peptide displacement. AID 504333. Q9UIF8. Potency, µM (highest dose often 114 µM), actives largely listed as inhibitors. hit rate 4.4% among 360,000; note: nearly all actives have a fitted effect of over 60% in size
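BAZ2B 50 nM plus b-H3(5-23)K14Ac 50 nM, PBS pH 7.4/0.01% Tween-20, 30 min RT; compound added (max 110 uM), 30 min RT; streptavidin donor/Ni-chelate acceptor beads 10 ug/mL final, 20 min dark; AlphaScreen read.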
JMJD2A Tudor: inhibitors of human JMJD2A Tudor domain | O75164 | AlphaScreen JMJD2A-Tudor / H3K4me3 peptide binding | Potency, µM (doses to about 114 µM), usual class: inhibitors | hit rate 4.4% among 390,000 | AID 504339; note: nearly all actives have a fitted effect of over 50% in size
PLK1 PBD inh: inhibitors of human PLK1 polo-box domain binding; P53350; Plk1 PBD binding of FITC phosphopeptide, fluorescence polarization; Potency, µM, usual class: inhibitors; hit rate 2.8% among 360,000; note: series mostly up to about 57 µM; nearly all actives have a fitted effect of over 65% in size
PI5P4Ka inh: PI5P4K alpha (human) kinase inhibition | P48426 | PI5P4Kalpha enzyme, ADP-Glo luminescence, 60 min; hits give low values | max response, % | hit rate 1.2% among 330,000; active = max response of -50% or lower; inconclusive = between -30% and -50%; inactive = -30% or higher; note: value at the top dose of about 77 µM
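Reactions run in 0.038 M HEPES pH 7.4, 0.28 mM EGTA, 0.1% CHAPS and 5% DMSO, with PI5P4Kalpha, substrate, compound and 5 microM ATP final, one hour at room temperature. Readout is ADP-Glo luminescence.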
G9a inh: G9a (human) methyltransferase inhibition; Q96KQ7; G9a H3K9 monomethylation, AlphaScreen, 2 h; Potency, µM (series often up to 102 µM), actives largely listed as inhibitors; hit rate 8.8% among 350,000; AID 504332; note: nearly all actives have a fitted effect of over 75% in size
Target sequence (Q96KQ7 913-1193 limits assumed): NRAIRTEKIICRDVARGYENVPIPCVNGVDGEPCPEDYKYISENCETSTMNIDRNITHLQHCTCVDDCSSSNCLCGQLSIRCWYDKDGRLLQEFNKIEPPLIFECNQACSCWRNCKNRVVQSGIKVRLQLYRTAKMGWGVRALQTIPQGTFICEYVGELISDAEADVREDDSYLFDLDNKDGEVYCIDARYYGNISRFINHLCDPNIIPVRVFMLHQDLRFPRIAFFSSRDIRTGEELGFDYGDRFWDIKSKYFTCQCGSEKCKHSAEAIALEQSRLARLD
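Quantitative HTS format: methyltransferase activity on a biotin-tagged H3K9 peptide is measured by AlphaScreen, using a rabbit anti-monomethyl-H3K9 antibody with streptavidin donor and anti-IgG acceptor beads. Final levels are 20 nM enzyme, 500 nM peptide, 20 uM SAM; 2 h RT.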
HP1b binding inh: HP1-beta chromodomain-methylated histone interaction inhibition; P83916; AID 540317; Potency, µM (titrated, usually from 114 µM), hits mostly inhibitors; AlphaScreen HP1-beta / biotin-H3K9me3 peptide binding; hit rate 0.56% among 390,000; note: nearly all actives have a fitted effect of over 70% in size
Target sequence (P83916 whole entry, looked up): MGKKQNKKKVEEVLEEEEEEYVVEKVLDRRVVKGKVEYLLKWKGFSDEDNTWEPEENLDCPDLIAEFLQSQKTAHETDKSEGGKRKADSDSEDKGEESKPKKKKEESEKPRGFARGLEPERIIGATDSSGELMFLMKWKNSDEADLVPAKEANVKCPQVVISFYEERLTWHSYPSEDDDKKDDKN
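AlphaScreen: HP1-beta (50 nM) preformed 30 min with biotin-H3(1-18)K9me3 peptide (50 nM) in PBS pH 7.4, 0.01% Tween-20. Compound added for 30 min at RT, then streptavidin donor/nickel chelate acceptor beads (10 ug/mL) for 30 min.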
Hits are given with their value; n = inactive; u = inconclusive; x = no result shown; [ ] = another dose, or the depositor's remark. Unless noted, calls come from the whole dose curve; as a rule, active = well fitted curve in the direction sought with a large enough effect; inconclusive = small, poorly fitted or top-dose-only effect, or another doubt; inactive = no such curve, though single readings can be large; an effect the other way counts as inactive or inconclusive.

SMILES | BAZ2B block | JMJD2A Tudor | PLK1 PBD inh | PI5P4Ka inh | G9a inh | HP1b binding inh
COc1ccc(C)cc1NS(=O)(=O)c1cn(C)c(=O)n(C)c1=O | n | n | n | n | u | n
Cc1cc(NC(=O)CN2CCN(c3ccc(O)cc3)CC2)no1 | n | 89µM | n | x | n[0.501 µM] | u
Cc1ccc(CNC(=O)CSc2ncc3c(n2)-c2ccc(Cl)cc2N(Cc2ccccc2)S3(=O)=O)cc1 | n | n | x | x | n | n
COc1ccc(NC(=O)C2=C(C)Nc3nc(SCc4ccc(Cl)cc4)nn3C2c2cccc(OC)c2OC)cc1 (centres undefined) | n | n | x | x | n | n
O=C(N/N=C/c1ccccn1)c1ccccc1 | n | u | n | n | u | n
COc1cc(/C=N/NC2=NCCCCC2)ccc1O | n | n | n | n | 56µM | n
COc1cc(CNC(=O)C2CC2)ccc1OCc1ccccc1 | n | n | n | n | n | n
COC(=O)c1c(NC(=O)c2ccc(S(=O)(=O)N3CCCCC3)cc2)sc2c1CCN(C)C2 | n | n | x | x | u | n
O=C(CC1CCCCC1)NCCOc1ccccc1 | n | 50µM | 27µM | n | n | n
Cc1ccc(C(=O)N/C(=C\c2ccc(Cl)cc2)C(=O)NC2CCCCC2)cc1 | n | n | x | x | n | n
Cc1ccc(-c2cc(-c3ccco3)c(C#N)c(=O)[nH]2)cc1 | 50.1µM | 79.4µM | n | n | n | n
CCCCNC(=O)C1(C)CCN1C(=O)c1ccc(OC)c(C(F)(F)F)c1 (centres undefined) | x | x | n | n | x | x
Cc1ccc(-c2ccc(/C=C(\C#N)C(N)=S)n2C)cc1 | u | u | n | n | 10µM | n
COC(=O)CCCC[C@H]1SC[C@H]2NC(=O)N[C@]21O | 0.891µM | x | x | x | 2.24µM | x
CCNc1nc(NCC)nc(N/N=C/c2cc(OC)c(OC)c(OC)c2)n1 | n | n | n | n | n | n
COc1ccc(N(C(=O)c2ccco2)C(C(=O)NC2CCCC2)c2ccc(N(C)C)cc2)cc1 (centres undefined) | 50.1µM | u | n | n | 79.4µM | n
COc1ccc(C(=O)CN(Cc2ccccc2)C2=NCCS2)cc1 | n | n | n | n | n | n
Oc1c(Cl)cc(Cl)cc1CNn1cnnc1 | n | n | n | n | x | n
O=C(NCCc1ccccn1)C(F)(F)C(F)(F)C(F)(F)C(F)(F)C(F)(F)C(F)F | n | 50µM | 27µM | n | u | n
Cc1ccc(-c2nn3c(C)nnc3s2)cc1NC(=O)c1ccc(Br)o1 | n | n | n | n | u | n
Cc1cc(C)c[n+](-c2[nH]c(=O)sc2/C=N/N=C(\N)[S-])c1 | u | n | n | n | 40µM | n
CCOC(=O)c1c(NC(=O)CSc2nc3ccc(OC)cc3[nH]2)sc2c1CC(C)(C)NC2(C)C | n | u | n | n | 50µM | n
CC(=O)c1nc(N2C(=O)CC(Cc3cccc(C)c3)C2=O)sc1C (centres undefined) | n | n | n | x | n | n
COC(=O)C1=C(C(=O)OC)[C@@H]2N(C)c3ccccc3[C@@]23C[C@@H](C(=O)OC)N(C(=O)c2cccs2)C3=N1 | u | u | n | n | n | n
Cc1cccc(C)c1NC(=O)C1C2C=CC(C2)C1C(=O)NCc1ccccn1 (centres undefined) | 79µM | n | n | x | u | n
SMILES | BAZ2B block | JMJD2A Tudor | PLK1 PBD inh | PI5P4Ka inh | G9a inh | HP1b binding inh
CCn1c(=O)c([N+](=O)[O-])c(Cl)c2ccccc21 | n | n | 2.38µM | n | n | n
Cc1nc2ccccc2c(=O)n1NC(=O)COc1ccccc1 | n | n | n | x | n[12.7 µM] | n
COC(=O)c1ccc(CNC(=O)C2CCC(=O)N(CCc3ccccn3)C2)cc1 (centres undefined) | x | x | n | n | x | x
O=S(=O)(c1ccc(NC(=S)NN=C2CCCCC2)cc1)N1CCOCC1 | n | 28µM | n | u | 6.3µM | n
COc1cc(C(=O)NCC(=O)OCC(=O)c2cccc3ccccc23)cc(OC)c1OC | n | n | n | n | 70.8µM | n
COc1ccc(S(=O)(=O)N2CCN(C3CCCC(C)C3)CC2)cc1 (centres undefined) | 18µM | 1.3µM | n | n | 7.1µM | 45µM
